Assay outcomes as filed in PubChem.
GPR151 activ: human GPR151 activation | 650,000 compounds, 1% hits | Q8TDV0 | PathHunter beta-arrestin GPR151 cells, luminescence | activation, % at 11.2 µM | AID 1508602; in the data active means activation above about 4.9%;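 further: 0% = median of compound wells and 100% = cells with positive control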
TEAD-YAP inh: TEAD-YAP interaction inhibition | HEK-TIYL cells, TEAD-Gal4/YAP UAS-luciferase luminescence | inhibition, % at 9.12 µM | 640,000 compounds, 1.4% hits; in the data active means inhibition above about 32%;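 further: 0% = median of test compound wells and 100% = reference inhibitor wells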
FBW7 activator: human FBW7 E3 ligase activation, primary screen; AlphaScreen FBW7–phospho-cyclin E peptide binding, activator screen; normalized activity (activation), % at 26.1 µM; 650,000 compounds, 0.13% hits; in the data active means normalized activity above about 1.9%;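 further: purified mutant Fbw7 with reduced substrate affinity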
MITF primary: human MITF inhibition, primary screen; 650,000 compounds, 0.91% hits; AlphaScreen MITF homodimerization, bead proximity signal; AID 1259374; O75030; inhibition, % at 2.6 µM; in the data active means inhibition above about 50%;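 further: 0% = vehicle wells with protein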
Target sequence (O75030 whole entry, looked up): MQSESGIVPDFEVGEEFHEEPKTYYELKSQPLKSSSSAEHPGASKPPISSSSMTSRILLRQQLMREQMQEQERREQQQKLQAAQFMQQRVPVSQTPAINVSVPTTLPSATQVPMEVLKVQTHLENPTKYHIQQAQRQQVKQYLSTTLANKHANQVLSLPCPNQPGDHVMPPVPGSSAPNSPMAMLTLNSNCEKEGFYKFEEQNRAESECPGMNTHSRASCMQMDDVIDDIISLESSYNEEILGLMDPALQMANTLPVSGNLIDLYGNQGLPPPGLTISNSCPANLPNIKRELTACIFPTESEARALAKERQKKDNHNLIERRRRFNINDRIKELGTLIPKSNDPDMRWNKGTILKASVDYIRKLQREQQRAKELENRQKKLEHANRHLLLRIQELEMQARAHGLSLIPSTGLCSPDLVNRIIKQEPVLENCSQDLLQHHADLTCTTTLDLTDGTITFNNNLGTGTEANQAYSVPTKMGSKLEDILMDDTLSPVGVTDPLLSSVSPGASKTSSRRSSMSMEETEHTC
GPR151 conf act: confirmation of human GPR151 activators; shares compounds with GPR151 activ; GPR151 PathHunter beta-arrestin cells, luminescence, 90 min; % of EA-reagent control over plate median; 6,700 tested, under 10 active; activation, % at 11.2 µM;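 active means mean percent activation across replicates above the confirmation screen cutoff of 4.91%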
GPR119 ag: counter-screen for GPR151 activators: effect on human GPR119 | shares compounds with GPR151 activ | GPR119 PathHunter beta-arrestin cells, luminescence, 90 min; 0 = compound-well median, 100 = enzyme-acceptor control | activation, % at 11.2 µM | 6,700 compounds, 0.3% hits | AID 1508611;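 active means mean percent activation in the counterscreen above 29.09%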;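 further: counterscreen on off-target GPR119 to flag nonselective hits from the GPR151 activator screen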
* marks the source's active call; other numbers are inactive results; nt = no result given; ! = not confirmed by another sample. Compounds with a hit are over-represented: about 3.4% of the library has one in this group of screens.

SMILES	GPR151 activ	TEAD-YAP inh	FBW7 activator	MITF primary	GPR151 conf act	GPR119 ag
O=C(c1ccc(S(=O)(=O)c2ccc(F)cc2)c([N+](=O)[O-])c1)N1CCC2(CC1)OCCO2	0	4	0	2	nt	nt
COc1cc(OC)c(S(=O)(=O)N2CCCc3ccccc32)cc1NC(C)=O	6.1*	-3	0	11	0	2
CCc1ccc(C2CC(c3cc(OC)ccc3OC)n3nnnc3N2)cc1 (centres undefined)	0	-1	0	1	nt	nt
COc1ccccc1N1CCN(c2nc(-c3cccc(C)c3)nc3ccccc23)CC1	-1	-6	0	-3	nt	nt
CCOCCCNC(=S)N1CCC(NC(=O)c2ccco2)CC1	5.9*	-3	0	6	0	-2
CCOC(=O)c1c(NC(=O)CSc2nnc(CNC(=O)c3ccccc3OC)n2-c2ccccc2OC)sc2c1CCCCC2	1	3	0	16	nt	nt
CCOc1c(S(=O)(=O)N2CCCCC2)ccc(Cl)c1Cl	1	9	1	6	nt	nt
COCCNC(=O)c1cn(C2CCCCC2)c(=O)c2c1c1ccccc1n2C	-1	11	0	9	nt	nt
CC(C)N(CCNc1nc(N2CCOCC2)nc2c1ncn2C(C)C)C(C)C	-1	0	0	-4	nt	nt
CC1=NN(c2ccc(Br)cc2)C(=O)/C1=C/c1ccc(C)s1	7.5*	3	0	-2	1	2
Cc1ccc(-c2nc(CSCC(=O)N3CCOCC3)c(C)o2)cc1	5.0*	-11	0	-18	1	-6
CCOC(=O)c1c(C)oc2ccc(N(C(=O)c3ccccc3Cl)S(=O)(=O)c3ccc(C)cc3)cc12	0	2	0	-6	nt	nt
CCOCCOc1cccc(C(=O)Nc2ccc(C)c(C)c2)c1	-3	-51	1	8	nt	nt
CCS(=O)(=O)n1nc(-c2ccccc2)nc1NCc1ccco1	12*	-10	0	-8	0	4
N#Cc1c(-c2ccccc2)cc(-c2ccccc2)nc1SCc1ccc(Cl)cc1	5.5*	2	0	-1	1	-6
Cc1ccc(C2=N/C(=C/c3cc(Br)cs3)C(=O)O2)cc1[N+](=O)[O-]	5.1*	13	0	7	0	5
COc1ccccc1-c1nnc(SCc2nnc(-c3cccc([N+](=O)[O-])c3)o2)n1C	6.3*	10	0	-9	1	7
Cc1ccc(S(=O)(=O)N2C(=O)CCC2C(=O)O/N=C(\N)c2ccccc2)cc1 (centres undefined)	8.4*	-10	0	5	0	-4
N#Cc1ccc(COC(=O)CCC(=O)c2cccs2)cc1	-1	4	0	7	nt	nt
C=CCOC(=O)c1[nH]c2c(c1C)C(=O)CC(c1ccc(OC)c(OC)c1)C2 (centres undefined)	0	3	0	17	nt	nt
CN1C=CC2=C(C#N)C(N)C(C#N)(C#N)C(c3ccccc3Cl)C2C1 (centres undefined)	-1	6	0	15	nt	nt
Cc1ccc(N(CC(=O)NCCC(C)C)C(=O)CCC(=O)Nc2ccccn2)cc1	6.3*	-1	0	6	1	-1
Cc1nc(N2CCCC2)c2cc(C)sc2n1	1	-9	0	-5	nt	nt
Cn1c(CC(=O)NN)nc2ccccc21	6.2*	8	0	-2	1	7
CC(C)Cc1nc(SCC(=O)Nc2ccccc2)c2c(=O)n(C)c(=O)n(C)c2n1	8.1*	4	0	-13	0	11
SMILES	GPR151 activ	TEAD-YAP inh	FBW7 activator	MITF primary	GPR151 conf act	GPR119 ag
CN1CCN(c2ccc(-c3cccc(C=O)c3)cn2)CC1	-5	-30	0	9	nt	nt
CCOC(=O)CSc1nnc(-c2cccc(NC(=O)c3ccccc3Cl)c2)n1C	5.3*	0	0	6	1	1
COCC(=O)N(Cc1cc2cc(C)c(C)cc2n2nnnc12)C1CCCC1	0	-1	0	4	nt	nt
Cc1ccc(C)c(Cc2c(C)nc3nc(SCc4c(F)cccc4Cl)nn3c2C)c1	1	3	0	1	nt	nt
COc1cccc(C(=O)N2CCN(Cc3ccccc3[N+](=O)[O-])CC2)c1	0	-3	0	48	nt	nt
COc1ccc2cc(CCNC(=O)/C=C\c3ccc4c(c3)OCO4)c(=O)[nH]c2c1	12*	8	0	7	0	2
O=C(O)c1c(Br)sc(-c2ccccc2)c1-c1ccccc1	7.1*	-11	0	-1	0	-2
O=C1OC(/C=C/c2cccc(Cl)c2Cl)=NC/1=C\c1ccccc1C(F)(F)F	5.8*	2	0	-1	-1	-3
CC(=O)c1ccc(NC(=S)Nc2cc([N+](=O)[O-])ccc2C)cc1	6.3*	-2	0	12	-1	-8
CCOc1ccc(CNC(=O)c2cc(=O)[nH]c3ccccc23)cc1	5.0*	-8	0	4	-1	-7
Cc1ccc(C(C)C)c(OC2=NS(=O)(=O)c3cc([N+](=O)[O-])ccc32)c1	13*	6	0	16	-1	-6
CCn1ccnc1CN1CCN(Cc2ccc(F)cc2)C(CCO)C1 (centres undefined)	13*	-5	0	-1	1	-1
Cc1[nH]c(C(=O)OCC(=O)c2cc(C)n(C)c2C)c(C)c1C(C)O (centres undefined)	5.2*	-19	0	2	1	0
O=C(Nc1ccc(F)cc1F)C1CCN(C(=O)c2ccc(Br)cc2)CC1	5.5*	5	0	8	0	-2
CCc1nnc(SCC(=O)N(c2ccccc2)C(C)C)n1-n1cccc1	0	-9	0	15	nt	nt
COc1ccc(/C=N/NC(=O)c2ccccc2O)cc1Cn1cc([N+](=O)[O-])cn1	-1	-8	0	0	nt	nt
CCc1ccc(NC(=O)C(=O)NNC(=O)c2cccc(OC)c2)cc1	-1	9	0	14	nt	nt
O=C(O)c1ccc(S(=O)(=O)c2ccc(F)cc2)c([N+](=O)[O-])c1	-1	-4	0	10	nt	nt
CC(=O)Nc1ccc(NC(=O)C2CC(=O)N(c3ccc(Br)cc3)C2)cc1 (centres undefined)	8.5*	-4	0	3	-1	-15
Cc1ccc(-c2nnc(N)s2)cc1C	5.6*	-33	0	1	-1	1
Cc1cc(NCCN(C(C)C)C(C)C)nc(Nc2ccnn2C)n1	-2	0	0	4	nt	nt
CC(C)N(CCNc1nc(NCc2cccnc2)nc2nc[nH]c12)C(C)C	6.2*	4	0	-4	0	-2
O=C(Nc1ccc(N2CCOCC2)cc1)C1CC(=O)N(Cc2ccccc2)C1 (centres undefined)	7.6*	9	0	1	0	-1
CCOC(=O)c1c(C)c(C(=O)NCc2ccccc2Cl)c(C)n1C	0	-3	1	18	nt	nt
O=C1SC2CS(=O)(=O)CC2N1Cc1ccccc1 (centres undefined)	0	10	1	17	nt	nt
